Assay outcomes from PubChem BioAssay.
An excerpt weighted towards active compounds, which were near 21% of everything screened.
Shiga inhibitor: Shiga toxin inhibition. inhibition, % at 38.7 µM. actives 9.2% (n = 290,000). Vero cells, Shiga toxin protein synthesis inhibition reporter; in the data active = inhibition mostly above about 28%, no sharp cut-off; inactive = mostly below about 43%; note: 0% is about no effect
Pf growth 48h: inhibits P. falciparum growth in the first generation, 48 h. Potency, µM (highest dose often 28.7 µM), for the others: at the highest dose activity change, negative = inhibition, hits mostly inhibitors. AID 504832. P. falciparum luciferase growth in erythrocytes, 48 h. actives 5.9% (n = 310,000); active = well fitted inhibition curve with a large enough effect; inconclusive = small, poorly fitted or top-dose-only effect, or another doubt; inactive = no such curve, though single readings can be large or run the other way; note: potency is the fitted concentration of half-maximal effect; % is set by controls: 0 for no effect and ±100 for the full control effect
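Luciferase-expressing P. falciparum in infected erythrocytes (2% hematocrit, 0.1% parasitemia final) in RPMI 1640/0.5% Albumax were exposed to compound for 48 hours at 37 C, 5% CO2; growth read as luminescence.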
Pf growth 96h: inhibits malaria parasite growth, 96 h. P. falciparum luciferase reporter growth, 96 h. Potency, µM (doses to about 28.7 µM), without a hit: top-dose activity change, negative = inhibition, most hits filed as inhibitors. actives 6.9% (n = 320,000). AID 504834; active = well fitted inhibition curve with a large enough effect; inconclusive = small, poorly fitted or top-dose-only effect, or another doubt; inactive = no such curve, though single readings can be large or run the other way; note: potency is the fitted concentration of half-maximal effect; % is set by controls: 0 for no effect and ±100 for the full control effect
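Two parasite generations (96 h, 37 C, 5% CO2) of compound exposure in infected erythrocytes (0.05% parasitemia, 2% hematocrit). Luciferase-reporter P. falciparum; decreased luminescence indicates inhibited growth, aimed at apicoplast-acting delayed death.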
NS1 inh: blocks influenza NS1 protein function; Potency, µM (doses to about 46.1 µM), for the others: at the top dose activity, positive = more growth; actives 0.4% (n = 270,000); note: potency is the fitted concentration of half-maximal effect; actives are rising curves; nearly all actives have a fitted effect of over 50% in size
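OD600 was taken as the measure of yeast growth restored by compound in an NS1-expressing S. cerevisiae strain. Cells had been washed out of glucose medium and diluted 1:100 into galactose -URA medium, pH 6.0.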
CHX counter: affects cycloheximide protein synthesis inhibition readout, counter-screen; actives 12% (n = 300,000); cell reporter, cycloheximide protein synthesis inhibition counterscreen; max response, %; in the data active = max response mostly above about 13%, no sharp cut-off; inactive = mostly below about 14%; note: read at 38.3 µM for the half of the compounds with a filed dose; 0% is about no effect
SARS PLP yeast: blocks SARS-CoV papain-like protease in a yeast assay | S. cerevisiae expressing SARS-CoV PLpro, growth rescue | Potency, µM (top dose mostly 32.9 µM), inactives show at the highest dose activity, positive = growth rescue, hits mostly activators | actives 0.19% (n = 330,000); note: potency is the fitted concentration of half-maximal effect; 0% is about no effect; nearly all actives have a fitted effect of over 55% in size
NS1 inh valid: validation of influenza NS1 protein function inhibitors; shares compounds with NS1 inh; influenza NS1 function cell assay, 15-point titration; activity change, negative = inhibition, % at 32.9 µM; 1,400 tested, under 10 active; AID 492980; note: 0% is about no effect
Numbers without * were called inactive; u = inconclusive; x = no result shown; ! = not active in a repeat; [ ] = remark or other dose. Unless noted, calls come from the whole dose curve.

SMILES	Shiga inhibitor	Pf growth 48h	Pf growth 96h	NS1 inh	CHX counter	SARS PLP yeast	NS1 inh valid
O=C1NC(=O)C(c2ccccc2[N+](=O)[O-])=C1Nc1ccc(O)c(Cl)c1	10	21%	u	35µM*!	8	-4%	-13
CCCCn1c(=O)cc(O)c2ccccc21	-16	-7%	-17%	10µM*	-3	-4%	27
N#CCC(=O)N/N=C/c1ccc(N2N=C(c3ccccc3)CC2c2ccccc2)cc1 (stereo not drawn)	2	u	u	1.1µM*	10*	0%	-33
O=C(Cc1ccc(F)cc1)Nc1ccccc1N1CCCC1	26	-17%	-13%	-4%	-1	1%	x
COc1ccc(C2C(C(=O)N3CCN(C)CC3)c3ccccc3C(=O)N2C2CCCCC2)cc1 (stereo not drawn)	-8	u	39%	-8%	-1	6%	x
CC(=O)c1cccc(N(C(=O)CNC(=O)c2cccs2)C(C(=O)NCC2CCCO2)c2ccccc2)c1 (stereo not drawn)	24	u	0%	1%	-1	-1%	x
CCOC(=O)c1ccccc1NC(=O)CSc1nnnn1C	-3	u	u	5%	4	5%	x
COc1ccc(CN2C(=O)NC(=O)/C(=C/c3cc(OC)c(OC)c(OC)c3)C2=O)cc1	-17	11%	1%	9%	-1	-1%	x
C[n+]1cc2c3c(ccc2c2ccc4cc5c(cc4c21)OCO5)OCO3	-37	66%	104%	22%	-15	x	x
CC1CC(C)CN(c2ccc(C(=O)NCc3ccc4c(c3)OCO4)cc2[N+](=O)[O-])C1 (stereo not drawn)	2	-24%	-25%	10µM*	1	12%	-17
Cc1nc2sc(C(c3ccccc3)N3CCN(C)CC3)c(O)n2n1 (stereo not drawn)	-5	32%	83%	4%	-9	2%	x
COc1ccc(C(=O)Cn2nnc(-c3ccccc3NC(=O)c3ccco3)n2)cc1	53	8.3µM*	-24%	10µM*	3	3%	9
O=[N+]([O-])c1ccc(N/N=C/c2cn(-c3ccccc3)nc2-c2ccccc2)cc1	31*	13µM*	4.7µM*	u	10	4%	1
O=C(NCc1ccc(F)cc1)N[C@@H](Cc1ccccc1)C(=O)O	19	20%	u	1µM*	-7	6%	22
CCOC(=O)CSc1nnc(C)n1N	-6	1%	u	-3%	-2	2%	x
COc1cccc(NC(=O)CSc2nncn2-c2ccccn2)c1	8	9%	2%[5.75 µM]	9%	2	3%	x
Cc1noc(C)c1C(=O)Nc1nc2ccccc2s1	x	128%	131%	x	x	6%	x
Cc1ccc(-c2cc(C(F)F)n3ncc(C(=O)Nc4cn(C)nc4C)c3n2)cc1	-20	u	-2%	3%	-3	0%	x
O=C(COC(=O)c1cccc2ccccc12)Nc1ncc(C(F)(F)F)cc1Cl	3	x	10%	4.5µM*	-2	8%	8
CN(C)S(=O)(=O)c1ccc(N2CCCC2)c(C(=O)Nc2nc3c(ccc4ccccc43)s2)c1	-7	u	13µM*	14µM*	-2	12%	-7
COc1ccc(NS(=O)(=O)c2ccc(OC)c(NC(=O)CCC3CCCC3)c2)cc1	-19	6%	-18%	u	-3	-14%	7
N#CC1=C(S)N=C(N)C(c2nc(-c3ccccc3)cs2)C12CCCCC2 (stereo not drawn)	11	x	11%	11µM*	16	11%	18
CCN1CCN(CCCNC(=O)C2CCCN(c3nnc(-n4cccc4)s3)C2)CC1 (stereo not drawn)	-4	2%	u	5µM*	1	9%	-21
O=C(COc1ccc(F)cc1)NCCc1nc2ccccc2[nH]1	-7	x	x	x	-2	x	x
Cc1[nH][nH]c(=O)c1C(c1c(C)[nH][nH]c1=O)c1cn(Cc2cccc3ccccc23)c2ccccc12	-8	u	u	13µM*	-3	-10%	-11
Cc1cc(C)n(-c2nc(SCC(=O)O)c3c4c(sc3n2)CCCC4)n1	11	u	u	2%	5	0%	x
Nc1cc(N)nc(SCC(=O)Nc2ccc3c(c2)OCCCO3)n1	41	42%	x	1.8µM*	23*	3%	8
